Screening results (PubChem)
Exocytosis inh = lytic granule exocytosis inhibition; TALL-104 LAMP-1 surface exposure, flow cytometry; cells stimulated with thapsigargin and PMA; inhibition, % at 10 µM; 0.66% of 360,000 active;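 active = inhibition above about 55%, limit read from the data; inconclusive = no clear call, values can overlap the other calls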
ABCB6 inh 2 = human ABCB6 transporter inhibition | Q9NP58 | K562-ABCB6 porphyrin accumulation, flow cytometry, 1 h; hits give low values | fluorescence ratio to DMSO, % at 10 µM | 0.19% of 360,000 active | AID 602162;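 active = fluorescence ratio to DMSO below 75%, the collection mean minus 3 SD; inconclusive = too few cells collected in the well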;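 also: signal is porphyrin accumulated inside mitochondria; lower ratio means ABCB6 inhibition with less porphyrin fluorescence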
PG9 Ab binder = small molecules binding HIV-1 gp120 antibody PG9; TR-FRET gp120-PG9 antibody binding; 0.43% of 360,000 active; inhibition, % at 6.7 µM; in the data active = inhibition above about 8.5%
rCAG binder-1 = molecules binding r(CAG) RNA repeats; r(CAG) RNA repeat, TO-PRO-1 dye displacement fluorescence; inhibition, % at 3 µM; 1.3% of 370,000 active; AID 651821;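 active = inhibition above the plate cutoff, the mean of all test compounds on that plate plus 3 SD, cut at about 35% in these data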;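 also: higher means more dye released from RNA so lower well fluorescence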
rCAG binder conf = r(CAG) RNA repeat binding, confirmation; shares compounds with rCAG binder-1; TO-PRO-1 dye displacement fluorescence; inhibition, % at 3 µM; 70% of 4,300 active; AID 652065;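 active = inhibition above a per-plate cutoff, the mean inhibition of sample wells plus 3 SD, cut at about 35% in these data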;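 also: loss of TO-PRO-1 fluorescence as compound displaces dye from 1x1 AA loop RNA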
DNA CAG counter = disrupts DNA CAG TO-PRO-1 complex, flagging rCAG hits; shares compounds with rCAG binder-1; d(CAG) DNA oligo TO-PRO-1 dye displacement, fluorescence; inhibition, % at 3 µM; 94% of 4,300 active;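 active = inhibition above its plate's cutoff, the mean test-well inhibition plus 3 SD, cut at about 4.8% in these data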;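 also: hits displace the dye from DNA and so lower well fluorescence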
dCAG dye DR = counter-screen for rCAG binders: inhibitors of DNA CAG TO-PRO-1 complex; shares compounds with rCAG binder-1; DNA CAG/GTC duplex TO-PRO-1 dye displacement fluorescence; IC50, µM; 20% of 250 active; in the data active = IC50 below about 10 µM
dCAG TOPRO ctr = counter-screen for rCAG binders: DNA CAG TO-PRO-1 complex inhibitors, late stage | shares compounds with rCAG binder-1 | d(CAG) DNA duplex TO-PRO-1 dye displacement, fluorescence | IC50, µM | 80% of 30 active | AID 720649
rCAG binder-2 = r(CAG) repeat RNA binding, TO-PRO-1 displacement; shares compounds with rCAG binder-1; r(CAG) RNA TO-PRO-1 dye displacement, fluorescence; IC50, µM; 100% of 30 active
Large screens that a line does not name were inactive (follow-up assays come after a bar, where shown). Only some compounds are listed: those with a hit (about 2.5% of all), similar ones and a draw of the others. Unless noted, no rule for the calls is given here.

O=C(COC(=O)c1cc(S(=O)(=O)N2CCCC2)ccc1O)Nc1ccc(SC(F)F)cc1	rCAG binder-1 45.5 | rCAG binder conf 40.4 | DNA CAG counter 11.1
CCOC(=O)N1CCN(C(=O)C[C@H]2C[C@@]3(C(=O)OC)C(=C[C@H](COCc4ccccc4)O[C@@H]3C)N(Cc3ccc4c(c3)OCO4)C2=O)CC1	none (no result: Exocytosis inh, ABCB6 inh 2)
CCOC(=O)c1ccc(S(=O)(=O)Nc2cc(S(=O)(=O)Nc3ccc(OC)cc3)ccc2O)cc1	rCAG binder-1 61.9 | rCAG binder conf 51.8 | DNA CAG counter 21.7
CC1=NN(c2ccc(C)cc2C)C(=O)C1C(c1cccc(O)c1)C1C(=O)N(c2ccc(C)cc2C)N=C1C (stereo unspecified)	none
CC1(C(=O)NS(=O)(=O)c2ccc(Cl)cc2)CCN1C(=O)Cc1cccc2ccccc12 (stereo unspecified)	rCAG binder-1 46 | rCAG binder conf inactive | DNA CAG counter 7.6
CCc1ccc2[nH]cc(S(=O)(=O)c3ccc(C)c(C)c3)c(=O)c2c1	none
CCc1nnc(NS(=O)(=O)c2ccc(NC(=S)NC(=O)c3ccccc3)cc2)s1	rCAG binder-1 65 | rCAG binder conf 51 | DNA CAG counter 18
CCC(C)Oc1ccc(/C=C/c2[nH]c(=O)[nH]c(=O)c2[N+](=O)[O-])cc1OC (stereo unspecified)	rCAG binder-1 36 | rCAG binder conf inactive | DNA CAG counter 4.9
CCOC(=O)[C@]12CCCCC/C=C\1N(Cc1ccc(OC)cc1)C(=O)[C@H]2CC(=O)NCC1CCCCC1	none (no result: Exocytosis inh, ABCB6 inh 2, PG9 Ab binder)
COc1cccc(CN2CCC2(C)C(=O)Nc2ccc3c(c2)OCO3)c1F (stereo unspecified)	none
COC(=O)CSc1nnc(-c2ccc(NS(=O)(=O)c3ccc(Cl)s3)cc2)o1	rCAG binder-1 39 (no result: Exocytosis inh, ABCB6 inh 2, PG9 Ab binder) | rCAG binder conf inactive | DNA CAG counter 5.8
Cc1ccc(S(=O)(=O)N(C(=O)c2ccco2)c2cc3sc(=O)oc3c3ccccc23)cc1	rCAG binder-1 88 | rCAG binder conf 40 | DNA CAG counter 17
O=C(CSc1nc(-c2ccccc2)cc(=O)[nH]1)Nc1ccccc1F	none
C[C@H]1CN([C@@H](C)CO)C(=O)c2cc(C#CCC3CCCC3)cnc2O[C@@H]1CN(C)C(=O)CC1CC1	none
Cc1ccc(-c2cc(-c3ccccc3)c(C#N)c(N)n2)o1	none
O=C(Nc1ccc(S(=O)(=O)Nc2nccs2)cc1)C1CC(=O)N(c2ccc(Cl)cc2)C1 (stereo unspecified)	rCAG binder-1 54 | rCAG binder conf 41 | DNA CAG counter 15
OC(CNCCN1CCNCC1)Cc1ccccc1 (stereo unspecified)	none
O=C(/C=C/c1ccccc1)Nc1cc(NC(=O)/C=C/c2ccccc2)cc(C(=O)O)c1	rCAG binder-1 75.0 | rCAG binder conf 80.7 | DNA CAG counter 52.1
Cc1ccc(N2CC(C(=O)Nc3ccc(S(=O)(=O)Nc4nccs4)cc3)CC2=O)cc1C (stereo unspecified)	rCAG binder-1 48 | rCAG binder conf 64 | DNA CAG counter 19
Cc1nn(-c2ccccc2)c2nc(-c3ccco3)cc(C(=O)O)c12	rCAG binder-1 54 | rCAG binder conf 71 | DNA CAG counter 27 | dCAG dye DR 4.3 | dCAG TOPRO ctr 6.1 | rCAG binder-2 2.5
COCCNC(=O)C1(C)CCCN(C(=O)c2ccc3c(c2)CCO3)C1 (stereo unspecified)	none
Cc1cccc(-n2nc(C)c3c(C(=O)O)cc(-c4cccs4)nc32)c1	rCAG binder-1 81 | rCAG binder conf 74 | DNA CAG counter 34 | dCAG dye DR 6.3 | dCAG TOPRO ctr 1.4 | rCAG binder-2 0.58
COc1ccc(N(CC(=O)Nc2ccccc2C(=O)O)S(=O)(=O)c2ccc(C)c([N+](=O)[O-])c2)cc1	rCAG binder-1 72 | rCAG binder conf 54 | DNA CAG counter 17
COc1ccc(NC(=O)[C@@]2(CC(=O)O)CC(/C=C/c3ccccc3)=NO2)cc1	none
Cc1ccc(CN2C(=O)S/C(=C\c3ccccc3OCC(=O)O)C2=O)cc1	rCAG binder-1 60.5 | rCAG binder conf 63.5 | DNA CAG counter 17.7
O=C(/C=C/c1ccccc1)Nc1scc(-c2ccccc2)c1C(=O)O	rCAG binder-1 55.2 | rCAG binder conf inactive | DNA CAG counter 6.0
CN(C)[C@H]1CCN(c2ccc3c(c2)OCCCN(C2CC2)S3(=O)=O)C1	none (no result: Exocytosis inh, ABCB6 inh 2, PG9 Ab binder)
O=c1c2sccc2nc(SCc2ccc([N+](=O)[O-])cc2)n1Cc1ccccn1	none
CCOC(=O)C1=C(c2ccccc2)N=c2s/c(=C\c3ccco3)c(=O)n2C1c1cccs1 (stereo unspecified)	rCAG binder-1 43.7 | rCAG binder conf inactive | DNA CAG counter 19.7
COc1ccc(C)cc1NC(=O)c1ccccc1NS(=O)(=O)c1ccc(Cl)s1	rCAG binder-1 90 | rCAG binder conf 84 | DNA CAG counter 54
CCN1/C(=C/c2ccc3cc(C)ccc3[n+]2CC)Sc2ccccc21	none (no result: ABCB6 inh 2)
S=C(Nc1ccccc1)NC1CCN(Cc2ccccc2)CC1	none
COC(=O)[C@]12C[C@H](CC(=O)NCc3cccs3)C(=O)N(Cc3ccc(Cl)cc3Cl)C1=C[C@H](C(C)C)O[C@@H]2C1CC1	none (no result: Exocytosis inh, ABCB6 inh 2, PG9 Ab binder)
CC(=O)c1ccc(OCc2c(-c3ccccc3)nnn2CC(=O)NS(=O)(=O)c2ccc(C)cc2)cc1	rCAG binder-1 48 | rCAG binder conf 60 | DNA CAG counter 15
COc1ccc(CN(CCN)C2CC(C)N(C)CC2C)cc1 (stereo unspecified)	none
CCOC(=O)C1=C(C)N=c2s/c(=C\c3ccc(O)c([N+](=O)[O-])c3)c(=O)n2C1c1ccccc1OC (stereo unspecified)	rCAG binder-1 52 | rCAG binder conf 88 | DNA CAG counter 64
COc1ccc(/C=C2\SC(=O)N(CCC(=O)Nc3ccc(S(=O)(=O)Nc4nccs4)cc3)C2=O)cc1	rCAG binder-1 80 | rCAG binder conf 79 | DNA CAG counter 45
N#Cc1c(Cl)nsc1NN	rCAG binder-1 92 | rCAG binder conf inactive | DNA CAG counter 4.8
Nn1c(SCC(=O)Nc2nccs2)nnc1-c1cc(-c2ccc(F)cc2)n[nH]1	none (no result: Exocytosis inh, ABCB6 inh 2, PG9 Ab binder)
O=C(C1=NN[C@@H]2C(=O)N(c3cccc(F)c3)C(=O)[C@H]12)C(c1ccccc1)c1ccccc1	none
CCc1ccc(S(=O)(=O)c2nnn3c2nc(NCCNC(C)=O)c2ccccc23)cc1	none
O=C(O)CN1C(=O)/C(=C\c2ccccc2OCc2ccccc2)SC1=S	rCAG binder-1 73 | rCAG binder conf 73 | DNA CAG counter 33 | dCAG dye DR inactive
